# Source: the antibiotic and cytotoxicity screens of Wong et al. (2023)
# Hit rate of the full screen: of about 39,000 compounds, about 500 (1.3%) were called active. Only a selection was taken, and actives are over-represented in it overall.
# System: S. aureus RN4220
# Experiment: growth inhibition call (relative growth <= 0.2)
# Conditions: 50 µM
row,Structure (SMILES),growth inhibition call
1,COC(=O)[C@H]1CCc2nc[nH]c2C1,inactive
2,CO[C@@H]1CN(C)C(=O)c2ccc(NC(=O)Nc3ccccc3F)cc2OC[C@@H](C)N(Cc2ccccc2C(=O)O)C[C@H]1C,inactive
3,Cl.N=C(N)n1cccn1,active
4,O=C1OC(CN2CCOCC2)CN1N=Cc1ccc([N+](=O)[O-])o1 (stereo unspecified),active
5,Cn1cnc(CCNC(=O)C[C@H]2CC[C@@H]3[C@H](COC[C@@H](O)CN3C(=O)Nc3ccc(Cl)cc3)O2)c1,inactive
6,Clc1ccc(CON=C(Cn2ccnc2)c2ccc(Cl)cc2Cl)c(Cl)c1.O=[N+]([O-])O,active
7,CO[C@@H]1CN(C)C(=O)c2ccc(NS(=O)(=O)CC(F)(F)F)cc2OC[C@@H](C)N(C(=O)c2ccc3c(c2)OCO3)C[C@H]1C,inactive
8,CCOC(=O)CSc1nnc2c3sc4nc(N5CCOCC5)c5c(c4c3ncn12)CC(C)(C)OC5,inactive
9,CC(C)C#Cc1cnc2c(c1)C(=O)N([C@@H](C)CO)C[C@@H](C)[C@H](CN(C)C(=O)c1ccc3c(c1)OCO3)O2,inactive
10,COc1ccccc1[C@@H](NC(=O)C1CCN(CCOc2ccc(Cl)cc2Cl)CC1)c1ccccn1,inactive
11,C[C@H](CO)N1C[C@H](C)[C@@H](CN(C)Cc2ccccc2)Oc2ccc(NC(=O)Nc3ccc(C(F)(F)F)cc3)cc2C1=O,inactive
12,O=C(NN=Cc1ccc([N+](=O)[O-])o1)c1ccc(O)cc1,inactive
13,C[C@@H]1CN([C@@H](C)CO)C(=O)c2cc(NC(=O)C3CCCCC3)ccc2O[C@@H](C)CCCCO[C@H]1CN(C)Cc1ccc(C(F)(F)F)cc1,inactive
14,COc1ccc2c3c(n(c2c1)C)[C@@H](CO)N(C[C@]13CCN(CC1)C(=O)c1ccccc1F)C(=O)Nc1ccccc1F,inactive
15,N=C(N=C(N)N)Nc1cc(-c2cccs2)n[nH]1,inactive
16,C[C@H](CO)N1C[C@H](C)[C@@H](CN(C)C(=O)Nc2cccc3ccccc23)Oc2ccc(NC(=O)Cn3cnnn3)cc2CC1=O,inactive
17,C[C@@H]1CN([C@H](C)CO)C(=O)CCCn2nncc2CO[C@H]1CN(C)C(=O)Nc1ccc(C(F)(F)F)cc1,active
18,COC(=O)N/N=C/c1ccc([N+](=O)[O-])o1,inactive
19,CC(C)[Si](C#CCCc1ccccc1)(O[C@H](c1ccccc1)c1cn(Cc2ccccc2)nn1)C(C)C,inactive
20,C[C@H]1CN([C@@H](C)CO)C(=O)c2c(c3ccccc3n2C)-c2ccccc2CO[C@H]1CN(C)C(=O)Nc1cccc(F)c1,inactive
21,Cc1onc(-c2c(Cl)cccc2Cl)c1C(=O)NC1C(=O)N2C1SC(C)(C)C2C(=O)[O-].[Na+] (stereo unspecified),active
22,O=C(O)c1cnc(N2CCCC2)nc1,inactive
23,CCCCCc1c2c(cc(O)c1C(=O)O)OC(=O)c1c(cc(OC)cc1C(=O)CCCC)O2,active
24,NCc1cn(-c2ccccc2)nc1C12CC3CC(CC(C3)C1)C2,active

row,Structure (SMILES),growth inhibition call
1,C[C@@H]1CN([C@H](C)CO)C(=O)c2cc(C#Cc3ccccc3F)cnc2O[C@H]1CN(C)C(=O)C1CCOCC1,inactive
2,C[C@H](CO)N1C[C@H](C)[C@H](CN(C)Cc2ccc3c(c2)OCO3)OCCCC[C@H](C)Oc2ccc(NC(=O)CCC(F)(F)F)cc2C1=O,inactive
3,CON=C(C(=O)NC1C(=O)N2C(C(=O)[O-])=C(CSc3nc(=O)c([O-])nn3C)CSC12)c1csc(N)n1.O.O.O.[Na+].[Na+] (stereo unspecified),inactive
4,O=C(CCCCCCC(=O)Nc1ccccc1O)N/N=C/[C@H](O)[C@@H](O)[C@@H](O)[C@H](O)C(=O)O,inactive
5,C[C@]1(C(=O)NCC(F)(F)F)c2ccccc2C(=O)N(Cc2cc(C(F)(F)F)cc(C(F)(F)F)c2)[C@H]1c1ccc(CO)cc1,inactive
6,CC(=O)c1ccccc1OC[C@@H](O)CN(CCO)CCO,inactive
7,Nc1ccc(Sc2ccc3ccccc3c2Cl)c(Cl)c1,active
8,CC(C)NC(=O)N(C)C[C@@H]1Oc2ccc(NC(=O)C3CCCCC3)cc2C(=O)N([C@@H](C)CO)C[C@@H]1C,inactive
9,CCC(=C(CC)c1ccc(O)cc1)c1ccc(O)cc1,inactive
10,CC(C)(O/N=C(\C(=O)N[C@@H]1C(=O)N2C(C(=O)O)=C(C[n+]3ccccc3)CS[C@H]12)c1csc(N)n1)C(=O)O,inactive
11,C[C@H]1c2cccc(O)c2C(=O)C2=C(O)[C@]3(O)C(=O)[C@@H](C(N)=O)C(=O)[C@@H](N(C)C)[C@@H]3[C@@H](O)[C@@H]21,active
12,NNC(=O)c1ccccc1O,inactive
13,C[C@H](CO)N1C[C@H](C)[C@@H](CN(C)Cc2ccc(-c3ccccc3)cc2)Oc2c(NC(=O)c3ccncc3)cccc2C1=O,inactive
14,CN(C)c1cc(NC(=O)CNC(C)(C)C)c(O)c2c1C[C@H]1C[C@H]3[C@H](N(C)C)C(=O)[C@@H](C(N)=O)C(=O)[C@@]3(O)C(=O)[C@H]1C2=O,inactive
15,Cc1ccc(S(=O)(=O)Nc2ccc3c(c2)CC(=O)N([C@@H](C)CO)C[C@@H](C)[C@@H](CN(C)C(=O)Nc2ccc(C(F)(F)F)cc2)O3)cc1,inactive
16,CN1C(=O)c2cc(NC(=O)C3CCC3)ccc2OC[C@H]2O[C@H](CC(=O)NCCc3ccncc3)CC[C@H]21,inactive
17,O=C(C[C@@H]1C[C@@H]2c3cc(NS(=O)(=O)c4ccc(F)cc4)ccc3O[C@@H]2[C@H](CO)O1)NCc1cccc(F)c1,inactive
18,CC(C)[C@@H](CS(=O)(=O)C(C)C)N1C(=O)[C@@](C)(CC(=O)O)C[C@H](c2cccc(Cl)c2)[C@H]1c1ccc(Cl)cc1,inactive
19,C[C@@H]1CCCCO[C@@H](CN(C)C(=O)c2ccccc2)[C@@H](C)CN([C@@H](C)CO)C(=O)c2cc(NC(=O)Nc3ccc(C(F)(F)F)cc3)ccc2O1,inactive
20,O=C(C[C@@H]1CC[C@@H]2[C@H](COC[C@@H](O)CN2S(=O)(=O)c2ccc(Cl)cc2)O1)NCC1CCCCC1,inactive
21,COc1ccc(S(=O)(=O)Nc2ccc3c(c2)C(=O)N([C@H](C)CO)C[C@@H](C)[C@@H](CN(C)Cc2ccccc2)OCCCC[C@@H](C)O3)cc1,inactive
22,C[C@H]1CN([C@@H](C)CO)C(=O)c2cccc(NS(=O)(=O)c3cn(C)cn3)c2O[C@H]1CN(C)S(=O)(=O)c1ccccc1,inactive
23,CC(C)NC(=O)N(C)C[C@H]1Oc2ccc(NC(=O)NC3CCCCC3)cc2CC(=O)N([C@H](C)CO)C[C@H]1C,inactive
24,CN1CCC(=C2c3ccccc3Sc3ccccc32)CC1.O=C(O)C=CC(=O)O,inactive

row,Structure (SMILES),growth inhibition call
1,CN(C)CC#Cc1ccc([C@H]2[C@@H](CO)N3CCCCN(C(=O)CN(C)C)C[C@@H]23)cc1,inactive
2,CC(C)c1ccc(N2C=Nc3ccc(C(C)C)cc3C2)cc1,active
3,CCCCCCc1nc(-c2cc(C)c(OC)c(C)c2)cc2c1[Si](C(C)C)(C(C)C)O[C@H]2c1ccccc1,inactive
4,COc1ccc([C@@H](NC(=O)C2CCN(CCOc3ccc(Cl)cc3Cl)CC2)c2ccccn2)cc1,inactive
5,NC(=O)[C@H]1[C@@H]2C(=O)O[C@@H](c3ccccc3)[C@@H](c3ccccc3)N2[C@@H](c2ccccc2OCCO)[C@]12C(=O)Nc1ccc(C#CC3=CCCCC3)cc12,inactive
6,Cc1ccc(S(=O)(=O)Nc2ccc3c(c2)C(=O)N([C@@H](C)CO)C[C@H](C)[C@@H](CN(C)CC2CCCCC2)OCCCC[C@H](C)O3)cc1,inactive
7,Cc1cccc(S(=O)(=O)N2C[C@H](O)COC[C@@H]3O[C@@H](CC(=O)NCc4ccc5c(c4)OCO5)CC[C@H]32)c1,inactive
8,CCN1CCN(C(=O)NC(C(=O)NC2C(=O)N3C(C(=O)O)=C(CSc4nnnn4C)CSC23)c2ccc(O)cc2)C(=O)C1=O (stereo unspecified),active
9,C[C@H]1CN([C@@H](C)CO)C(=O)c2cc(NC(=O)Nc3cccc4ccccc34)ccc2O[C@@H]1CN(C)Cc1ccc(-c2ccccc2)cc1,inactive
10,Clc1ccc(C(Cn2ccnc2)OCc2c(Cl)cccc2Cl)c(Cl)c1.O=[N+]([O-])O (stereo unspecified),inactive
11,OC1(c2ccc(Cl)c(C(F)(F)F)c2)CCN(CCCC(c2ccc(F)cc2)c2ccc(F)cc2)CC1 [listing 1 of 2 here],active
12,CN(C)c1cc(CNCC(C)(C)C)c(O)c2c1C[C@H]1C[C@H]3[C@H](N(C)C)C(=O)[C@H](C(N)=O)C(=O)[C@@]3(O)C(=O)[C@@H]1C2=O,active
13,O=C(C[C@H]1CC[C@H]2[C@@H](COC[C@H](O)CN2C(=O)Nc2ccc(Cl)cc2)O1)NCCc1ccncc1,inactive
14,C[C@@H]1CN([C@H](C)CO)C(=O)c2cc(C#CCN(C)C)cnc2O[C@@H]1CN(C)S(=O)(=O)c1cn(C)cn1,inactive
15,Cn1cc(S(=O)(=O)N2CCN(c3ccc(F)cc3)CC2)c(=O)n(C)c1=O,inactive
16,COC1C(OC(N)=O)C(O)C(Oc2ccc3c([O-])c(NC(=O)c4ccc(O)c(CC=C(C)C)c4)c(=O)oc3c2C)OC1(C)C.[Na+] (stereo unspecified),active
17,O=C(CN1CCOCC1)NCC[C@H]1CC[C@@H](NC(=O)c2ccccc2F)[C@H](CO)O1,inactive
18,Cc1ccc(C(=O)N(CCCN)[C@@H](c2oc3cc(Cl)ccc3c(=O)c2Cc2ccccc2)C(C)C)cc1,inactive
19,NC(C(=O)NC1C(=O)N2C(C(=O)O)=C(Cl)CSC12)c1ccccc1 (stereo unspecified),active
20,COc1ccc(NC(=O)N(C)C[C@@H]2Oc3ccc(NC(=O)C4CC4)cc3CC(=O)N([C@@H](C)CO)C[C@@H]2C)cc1,inactive
21,OC1(c2ccc(Cl)c(C(F)(F)F)c2)CCN(CCCC(c2ccc(F)cc2)c2ccc(F)cc2)CC1 [listing 2 of 2 here],inactive
22,C[C@H](O)C#Cc1ccc2c(c1)O[C@H](CN(C)C(=O)CN(C)C)[C@H](C)CN([C@H](C)CO)S2(=O)=O,inactive
23,Cn1sc(=O)n(Cc2ccccc2)c1=O,active
